# Key:
# [1] = molecular target: Cytoplasmic 60S subunit biogenesis factor REI1 (UniProt P38344); experiment: cross-link between two proteins; cross-linking mass spectrometry
# [2] = molecular target: Large ribosomal subunit protein eL18A (UniProt P0CX49); experiment: as above
# [3] = molecular target: Large ribosomal subunit protein eL19A (UniProt P0CX82); experiment: as above
# [4] = molecular target: Large ribosomal subunit protein uL2A (UniProt P0CX45); experiment: as above
# Large subunit GTPase 1 = Large subunit GTPase 1 (UniProt P53145); experiment: as above
# [5] = molecular target: Large ribosomal subunit protein eL20A (UniProt P0CX23); experiment: as above
# [6] = molecular target: rRNA biogenesis protein RRP5 (UniProt Q05022); experiment: as above
# [7] = molecular target: Large ribosomal subunit protein eL32 (UniProt P38061); experiment: as above
# [8] = molecular target: Large ribosomal subunit protein eL37A (UniProt P49166); experiment: as above
# [9] = molecular target: Large ribosomal subunit protein uL13B (UniProt P26785); experiment: as above
# [10] = molecular target: Shuttling pre-60S factor ECM1 (UniProt P39715); experiment: as above
# [11] = molecular target: Nucleolar GTP-binding protein 1 (UniProt Q02892); experiment: as above
# [12] = molecular target: Probable metalloprotease ARX1 (UniProt Q03862); experiment: as above
# [13] = molecular target: Proteasome-interacting protein CIC1 (UniProt P38779); experiment: as above
# [14] = molecular target: Pumilio homology domain family member 6 (UniProt Q04373); experiment: as above
# UPF0642 protein YBL028C = UPF0642 protein YBL028C (UniProt P38202); experiment: as above
# [15] = molecular target: WD repeat-containing protein JIP5 (UniProt Q06214); experiment: as above
# [16] = molecular target: U3 small nucleolar RNA-associated protein 22 (UniProt P53254); experiment: cross-link between two proteins; affinity purification or IP with mass spectrometry; cross-linking mass spectrometry
# Chain of Large ribosomal subunit protein eL43A, P0CX25 (P0CX25 whole entry): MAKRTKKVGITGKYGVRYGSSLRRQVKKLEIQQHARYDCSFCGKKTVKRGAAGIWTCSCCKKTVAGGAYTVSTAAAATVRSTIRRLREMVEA
# Chain of Large ribosomal subunit protein eL18A (P0CX49 whole entry): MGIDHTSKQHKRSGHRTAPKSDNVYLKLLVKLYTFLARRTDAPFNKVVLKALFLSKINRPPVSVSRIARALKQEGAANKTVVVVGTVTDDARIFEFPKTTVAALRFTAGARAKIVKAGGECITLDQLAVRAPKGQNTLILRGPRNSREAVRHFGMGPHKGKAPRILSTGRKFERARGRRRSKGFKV
# Chain of Large ribosomal subunit protein eL20A (P0CX23 whole entry): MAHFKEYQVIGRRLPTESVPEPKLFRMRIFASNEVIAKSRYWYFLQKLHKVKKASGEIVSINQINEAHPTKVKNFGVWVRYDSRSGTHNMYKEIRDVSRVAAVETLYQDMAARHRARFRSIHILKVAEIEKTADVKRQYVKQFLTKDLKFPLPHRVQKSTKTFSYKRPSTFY
# Chain of UPF0642 protein YBL028C (P38202 whole entry): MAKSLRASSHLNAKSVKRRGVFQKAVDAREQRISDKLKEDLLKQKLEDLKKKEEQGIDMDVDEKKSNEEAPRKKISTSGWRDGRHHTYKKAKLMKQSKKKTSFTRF
# Chain of Large ribosomal subunit protein uL2A (P0CX45 whole entry): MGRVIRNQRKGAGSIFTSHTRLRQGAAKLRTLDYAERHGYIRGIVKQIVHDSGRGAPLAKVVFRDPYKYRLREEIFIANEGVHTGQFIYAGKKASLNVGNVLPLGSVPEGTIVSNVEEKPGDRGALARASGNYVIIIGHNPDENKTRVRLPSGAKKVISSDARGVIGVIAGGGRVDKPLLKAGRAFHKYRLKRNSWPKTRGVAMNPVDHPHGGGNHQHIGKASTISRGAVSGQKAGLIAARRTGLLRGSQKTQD
# Chain of Large ribosomal subunit protein uL2A, P0CX45 (P0CX45 whole entry): as above
# Chain of Large subunit GTPase 1 (P53145 whole entry): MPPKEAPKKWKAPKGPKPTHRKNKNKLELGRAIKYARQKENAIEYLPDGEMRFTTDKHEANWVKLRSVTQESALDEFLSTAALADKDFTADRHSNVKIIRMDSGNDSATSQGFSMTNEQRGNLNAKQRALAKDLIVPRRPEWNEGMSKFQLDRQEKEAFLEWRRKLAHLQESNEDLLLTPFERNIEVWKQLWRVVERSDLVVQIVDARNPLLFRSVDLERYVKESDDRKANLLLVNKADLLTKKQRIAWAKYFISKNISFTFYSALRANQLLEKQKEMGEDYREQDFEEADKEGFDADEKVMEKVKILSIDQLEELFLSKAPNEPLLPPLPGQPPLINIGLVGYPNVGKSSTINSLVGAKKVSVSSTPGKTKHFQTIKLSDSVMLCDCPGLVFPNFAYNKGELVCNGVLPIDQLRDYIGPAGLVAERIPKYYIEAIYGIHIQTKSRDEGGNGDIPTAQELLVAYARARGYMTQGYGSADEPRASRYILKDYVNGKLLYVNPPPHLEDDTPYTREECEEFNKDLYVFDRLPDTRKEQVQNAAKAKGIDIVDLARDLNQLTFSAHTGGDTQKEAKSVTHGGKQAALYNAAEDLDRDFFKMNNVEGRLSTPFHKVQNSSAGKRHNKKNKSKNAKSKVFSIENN
# Chain of Probable metalloprotease ARX1 (Q03862 whole entry): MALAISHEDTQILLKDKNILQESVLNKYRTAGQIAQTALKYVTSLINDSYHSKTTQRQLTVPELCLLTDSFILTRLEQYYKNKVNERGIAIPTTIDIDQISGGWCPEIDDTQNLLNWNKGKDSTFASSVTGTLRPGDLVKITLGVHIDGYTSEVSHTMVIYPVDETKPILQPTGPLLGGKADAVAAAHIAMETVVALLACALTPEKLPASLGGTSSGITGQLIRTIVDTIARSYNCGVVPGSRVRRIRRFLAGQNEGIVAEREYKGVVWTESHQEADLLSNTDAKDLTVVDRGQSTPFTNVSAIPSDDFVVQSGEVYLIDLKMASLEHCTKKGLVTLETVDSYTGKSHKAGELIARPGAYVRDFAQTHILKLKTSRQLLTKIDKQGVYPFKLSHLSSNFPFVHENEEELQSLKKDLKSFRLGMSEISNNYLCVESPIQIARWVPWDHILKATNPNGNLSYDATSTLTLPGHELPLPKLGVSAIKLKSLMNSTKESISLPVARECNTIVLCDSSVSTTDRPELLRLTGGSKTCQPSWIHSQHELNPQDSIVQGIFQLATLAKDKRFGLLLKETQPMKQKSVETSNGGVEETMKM
# Chain of Large ribosomal subunit protein eL19A (P0CX82 whole entry): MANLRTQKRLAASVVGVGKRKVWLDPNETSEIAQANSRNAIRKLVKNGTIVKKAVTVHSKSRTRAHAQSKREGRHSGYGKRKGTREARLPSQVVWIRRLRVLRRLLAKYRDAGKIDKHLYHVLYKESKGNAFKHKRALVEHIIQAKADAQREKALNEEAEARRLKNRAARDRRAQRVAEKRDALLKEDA
# Chain of Large ribosomal subunit protein eL15A, P05748 (P05748 whole entry): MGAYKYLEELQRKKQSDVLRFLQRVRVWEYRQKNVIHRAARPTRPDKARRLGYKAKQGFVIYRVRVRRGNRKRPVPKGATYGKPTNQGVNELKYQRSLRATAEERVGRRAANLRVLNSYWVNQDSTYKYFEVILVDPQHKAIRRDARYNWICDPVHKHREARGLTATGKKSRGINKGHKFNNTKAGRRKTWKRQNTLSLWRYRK
# Chain of Large ribosomal subunit protein eL32 (P38061 whole entry): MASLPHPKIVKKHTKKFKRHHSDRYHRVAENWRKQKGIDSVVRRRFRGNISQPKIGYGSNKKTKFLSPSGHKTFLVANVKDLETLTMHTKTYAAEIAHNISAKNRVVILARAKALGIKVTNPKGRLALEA
# Chain of Large ribosomal subunit protein uL13A, P26784 (P26784 whole entry): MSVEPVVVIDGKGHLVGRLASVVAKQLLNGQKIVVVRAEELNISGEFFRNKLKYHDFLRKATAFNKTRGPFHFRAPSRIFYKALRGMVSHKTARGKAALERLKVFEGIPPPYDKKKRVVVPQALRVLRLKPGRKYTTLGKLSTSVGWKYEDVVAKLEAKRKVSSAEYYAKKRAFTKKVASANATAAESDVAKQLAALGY
# Chain of Large ribosomal subunit protein uL14A, P0CX41 (P0CX41 whole entry): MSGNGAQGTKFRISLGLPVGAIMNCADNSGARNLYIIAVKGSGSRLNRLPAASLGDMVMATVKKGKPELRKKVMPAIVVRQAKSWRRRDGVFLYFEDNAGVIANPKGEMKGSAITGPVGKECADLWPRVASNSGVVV
# Chain of Large ribosomal subunit protein uL1A, P0CX43 (P0CX43 whole entry): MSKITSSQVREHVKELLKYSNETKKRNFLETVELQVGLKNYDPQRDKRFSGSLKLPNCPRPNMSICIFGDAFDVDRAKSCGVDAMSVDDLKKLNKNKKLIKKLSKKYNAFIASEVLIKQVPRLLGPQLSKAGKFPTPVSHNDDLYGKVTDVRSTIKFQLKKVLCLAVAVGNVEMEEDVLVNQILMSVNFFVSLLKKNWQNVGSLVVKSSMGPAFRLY
# Chain of Heat shock protein SSA1, P10591 (P10591 whole entry): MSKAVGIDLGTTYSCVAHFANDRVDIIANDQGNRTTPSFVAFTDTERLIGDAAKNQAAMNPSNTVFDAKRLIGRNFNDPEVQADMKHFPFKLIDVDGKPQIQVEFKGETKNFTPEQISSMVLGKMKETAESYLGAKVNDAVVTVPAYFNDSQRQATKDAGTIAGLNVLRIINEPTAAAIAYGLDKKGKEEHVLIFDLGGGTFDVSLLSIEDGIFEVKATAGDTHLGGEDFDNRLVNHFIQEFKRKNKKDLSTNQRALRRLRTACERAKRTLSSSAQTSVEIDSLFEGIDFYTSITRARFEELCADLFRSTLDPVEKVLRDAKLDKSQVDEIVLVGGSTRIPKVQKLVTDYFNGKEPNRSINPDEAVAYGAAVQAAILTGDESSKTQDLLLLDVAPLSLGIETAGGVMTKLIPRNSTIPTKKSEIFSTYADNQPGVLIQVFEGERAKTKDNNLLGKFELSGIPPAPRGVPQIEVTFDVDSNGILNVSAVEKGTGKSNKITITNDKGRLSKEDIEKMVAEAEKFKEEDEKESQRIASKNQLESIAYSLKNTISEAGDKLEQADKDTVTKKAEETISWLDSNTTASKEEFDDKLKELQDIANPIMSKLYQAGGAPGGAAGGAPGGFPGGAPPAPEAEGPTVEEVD
# Chain of Nucleolar GTP-binding protein 1 (Q02892 whole entry): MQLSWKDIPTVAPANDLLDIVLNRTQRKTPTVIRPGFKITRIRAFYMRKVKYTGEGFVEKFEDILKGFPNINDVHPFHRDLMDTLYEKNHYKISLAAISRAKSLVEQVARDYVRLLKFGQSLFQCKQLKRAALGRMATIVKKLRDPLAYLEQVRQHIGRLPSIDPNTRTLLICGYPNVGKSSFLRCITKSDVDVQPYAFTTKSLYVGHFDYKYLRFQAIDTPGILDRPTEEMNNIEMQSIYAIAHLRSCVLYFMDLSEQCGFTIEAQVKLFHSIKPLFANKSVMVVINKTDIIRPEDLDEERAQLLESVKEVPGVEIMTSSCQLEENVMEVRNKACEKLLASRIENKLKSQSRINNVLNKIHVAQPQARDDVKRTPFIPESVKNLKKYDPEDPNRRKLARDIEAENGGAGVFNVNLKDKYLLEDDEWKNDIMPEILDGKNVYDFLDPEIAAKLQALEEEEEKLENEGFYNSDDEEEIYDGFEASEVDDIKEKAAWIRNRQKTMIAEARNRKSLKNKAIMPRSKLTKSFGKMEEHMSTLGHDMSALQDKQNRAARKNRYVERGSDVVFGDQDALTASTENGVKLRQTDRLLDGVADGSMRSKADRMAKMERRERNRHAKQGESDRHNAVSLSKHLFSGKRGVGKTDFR
# Chain of Large ribosomal subunit protein eL37A (P49166 whole entry): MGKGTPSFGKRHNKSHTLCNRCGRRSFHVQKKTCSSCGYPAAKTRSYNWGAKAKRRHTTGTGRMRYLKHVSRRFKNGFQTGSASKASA
substance,measurement,setting,value
"Large ribosomal subunit protein eL24A, P04449",listed as a hit,[1],yes
"Large ribosomal subunit protein eL29, P05747",listed as a hit,[2],yes
"Large ribosomal subunit protein uL15, P02406",listed as a hit,[2],yes
"Ubiquitin-ribosomal protein eS31 fusion protein, P05759",listed as a hit,[3],yes
"Large ribosomal subunit protein eL43A, P0CX25",listed as a hit,[3],yes
same,listed as a hit,[4],yes
same,listed as a hit,Large subunit GTPase 1,yes
"Large ribosomal subunit protein eL33A, P05744",listed as a hit,[5],yes
"Large ribosomal subunit protein uL30A, P05737",listed as a hit,[5],yes
same,listed as a hit,[6],yes
"27S pre-rRNA (guanosine(2922)-2'-O)-methyltransferase, P25582",listed as a hit,[7],yes
"Large ribosomal subunit protein uL29A, P0CX84",listed as a hit,[8],yes
"Large ribosomal subunit protein eL15A, P05748",listed as a hit,[9],yes
"Large ribosomal subunit protein uL14A, P0CX41",listed as a hit,[4],yes
"Large ribosomal subunit protein uL2A, P0CX45",listed as a hit,Large subunit GTPase 1,yes
same,listed as a hit,[10],yes
"Pescadillo homolog, P53261",listed as a hit,[11],yes
"Large ribosomal subunit protein uL24A, P05743",listed as a hit,[12],yes
"Cytoplasmic 60S subunit biogenesis factor REI1, P38344",listed as a hit,[12],yes
"Large ribosomal subunit protein uL13A, P26784",listed as a hit,[13],yes
"Large ribosomal subunit protein uL5A, P0C0W9",listed as a hit,[14],yes
"Large ribosomal subunit protein uL3, P14126",listed as a hit,UPF0642 protein YBL028C,yes
"Large ribosomal subunit protein uL6A, P05738",listed as a hit,UPF0642 protein YBL028C,yes
"Large ribosomal subunit protein uL1A, P0CX43",listed as a hit,[15],yes
"Heat shock protein SSA1, P10591",listed as a hit,[16],yes
